Source: PubChem BioAssay (The Scripps Research Institute Molecular Screening Center)
PPARg SRC1 recr: PPARgamma-driven SRC-1 recruitment agonism | P37231 | PPARgamma-SRC-1 coactivator recruitment biochemical assay | activation, % at 8 µM | 200,000 compounds, 0.41% hits | AID 631; in the data active = activation above about 19%
Target sequence (P37231 whole entry, looked up): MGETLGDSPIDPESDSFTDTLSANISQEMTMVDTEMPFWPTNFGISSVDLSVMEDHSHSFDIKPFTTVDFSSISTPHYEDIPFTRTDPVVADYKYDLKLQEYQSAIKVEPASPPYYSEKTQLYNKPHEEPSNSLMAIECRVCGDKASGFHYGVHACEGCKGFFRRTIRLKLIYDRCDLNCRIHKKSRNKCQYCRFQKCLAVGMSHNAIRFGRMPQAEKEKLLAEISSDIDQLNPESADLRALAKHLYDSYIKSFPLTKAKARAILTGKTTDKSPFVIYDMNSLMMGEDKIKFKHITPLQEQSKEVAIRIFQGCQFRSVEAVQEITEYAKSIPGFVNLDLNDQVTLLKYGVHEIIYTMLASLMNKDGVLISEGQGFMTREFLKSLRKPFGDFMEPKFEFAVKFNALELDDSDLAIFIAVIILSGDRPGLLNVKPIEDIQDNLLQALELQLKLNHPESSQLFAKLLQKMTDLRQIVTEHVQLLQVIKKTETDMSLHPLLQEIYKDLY
PPARg SRC3 recr: promotes SRC-3 coactivator recruitment by human PPARgamma. P37231. biochemical PPARgamma/SRC-3 coactivator recruitment assay. activation, % at 8 µM. 200,000 compounds, 0.26% hits. AID 731; in the data active = activation above about 23%
TR-FRET SRC-2 ct: counter-screen for PPARgamma SRC-2 recruitment agonists: TR-FRET artefact | 200,000 compounds, 0.4% hits | AID 1049 | TR-FRET ratio at 8 µM | stronger effect = higher value
SRC3 TRFRET art: TR-FRET artefact, counter-screen to PPARgamma/SRC-3 agonist assay. PPARgamma/SRC-3 format; stronger effect = higher value. TR-FRET ratio at 8 µM. 99,000 compounds, 0.39% hits
SRC1 TRFRET art: counter-screen for PPARgamma SRC-1 recruitment agonists: TR-FRET artefact; TR-FRET ratio at 8 µM; 99,000 compounds, 0.34% hits; TR-FRET detection artefact counter-screen, emission ratio; stronger effect = higher value; in the data active = TR-FRET ratio above about 2300
PPARg SRC-2 ag: promotes SRC-2 coactivator recruitment by human PPARgamma. P37231. PPARgamma LBD-SRC-2 recruitment, biochemical. activation, % at 8 µM. 200,000 compounds, 0.34% hits. AID 1032; in the data active = activation above about 22%
Hits are given with their value; n = inactive; x = no result shown. Sampled rows, rich in hits. Any-hit rate of the full collection: about 0.84%. Rule as the data show it, unless noted: active = TR-FRET ratio above about 2000; inactive = the rest.

SMILES	PPARg SRC1 recr	PPARg SRC3 recr	TR-FRET SRC-2 ct	SRC3 TRFRET art	SRC1 TRFRET art	PPARg SRC-2 ag
COc1ccc(-n2c(O)c(/C=N/NS(=O)(=O)c3cccc([N+](=O)[O-])c3)c3ccccc3c2=O)cc1OC	22	n	n	n	n	n
C=CCn1c(=S)[nH]c2sccc2c1=O	n	n	n	n	n	n
COc1ccc(N2CC(NC(=O)Nc3ccccc3)CC2=O)cc1 (configuration not stated)	n	n	n	n	n	n
CCC(CC)C(=O)OCC(=O)Nc1cc(OC)c([N+](=O)[O-])cc1C	n	n	n	n	n	n
Cc1cc(O)ccc1NC(=O)CCN1C(=O)c2ccc([N+](=O)[O-])cc2C1=O	n	n	n	n	n	n
O=C(CNc1cc(S(=O)(=O)N2CCCC2)ccc1OCC(F)(F)F)Nc1cccc(C(F)(F)F)c1	n	n	n	n	n	n
O=C(CCN1CCN(c2ccccc2)CC1)N/N=C/c1ccccc1OC(F)F	n	n	n	n	n	n
O=C(OC1CCCCC1)c1ccc2c(c1)C1C=CCC1C(C(=O)O)N2 (configuration not stated)	n	n	2020	n	n	n
CN(CC1CCCO1)S(=O)(=O)c1ccc(C(=O)Nc2ccc3c(c2)OCO3)cc1 (configuration not stated)	n	n	n	n	n	n
COc1ccc(-c2noc(Cc3ccccc3OC)n2)cc1	n	25.7	n	x	x	n
Cc1cnc(C(=O)Oc2c(C)ccc(C)c2C)cn1	n	n	n	n	n	n
Cc1onc(-c2c(Cl)cccc2Cl)c1C(=O)N1C=CC(C(F)(F)F)=NCC1	n	n	n	x	x	n
O=C(Cc1nc2ccccc2[nH]c1=O)c1ccccc1	22	n	n	n	n	n
COc1ccc(C2CC(c3cccs3)=NN2C(=O)COC(=O)c2cncc(Br)c2)cc1OC (configuration not stated)	n	n	n	2284	n	n
O=C(NCc1nc2ccccc2[nH]1)c1ccc(S(=O)(=O)N2CCOCC2)cc1	n	n	n	x	x	n
CCCCC#Cc1ccccc1CC(=O)Nc1ccccc1	n	n	n	n	n	n
O=C(O)c1ccccc1NS(=O)(=O)c1ccccc1C(F)(F)F	n	n	n	x	x	n
Cc1cc(C)cc(-n2c3nc4ccccc4nc3c3c(=O)n(Cc4ccco4)cnc32)c1	n	n	n	x	x	n
O=C(Nc1ccc2nn(-c3ccccc3)nc2c1)c1ccc2c(c1)OCO2	n	n	n	x	x	22.4
Cc1cc(C)c2c(c1)NC(c1cc3c(cc1Br)OCO3)C1CC=CC21 (configuration not stated)	45	n	n	n	3042	n
CC(=O)c1ccc(NC(=O)COC(=O)c2ccccc2N=Nc2ccc(N(C)C)cc2)cc1	n	n	n	n	2419	n
Cc1ccc(C(=O)NC(=S)Nc2ccc(NC(=O)c3cccs3)cc2)cc1[N+](=O)[O-]	n	n	n	n	n	n
Cc1[nH]c(=S)c(C#N)c2c1CCCC2	n	n	n	n	n	n
c1ccc(-n2ncc3c(NCc4cccs4)ncnc32)cc1	n	n	n	2147	n	n
CC(C)(C)c1ccc(OCc2ccc(C(=O)N3CCOCC3)o2)cc1	n	n	2010	n	n	25.2
SMILES	PPARg SRC1 recr	PPARg SRC3 recr	TR-FRET SRC-2 ct	SRC3 TRFRET art	SRC1 TRFRET art	PPARg SRC-2 ag
COc1ccccc1N1CCN(C(=O)NC23CC4CC(CC(C4)C2)C3)CC1	n	n	n	n	n	n
COc1ccc2cc(Br)ccc2c1CC(=O)NC(C)(C)C	n	n	2017	n	n	n
Brc1ccc(C=Nc2ccc(Nc3ccccc3)cc2)s1	n	n	n	n	n	29
O=C(Nc1ccc(-n2cccc2)cc1)C1CC1	n	n	n	n	n	n
O=C(CSc1ncnc2c1nnn2-c1ccc(F)cc1)NCc1ccco1	n	n	n	x	x	22.6
Cc1nc(N2CCCCC2)c2c(-c3cccs3)csc2n1	n	n	n	n	n	n
N#CC1=C2SCN(c3ccccc3)CN2C(=O)CC1c1c(Cl)cccc1Cl (configuration not stated)	n	n	n	x	x	n
Cc1ccc(Cn2cc(SCC(=O)Nc3nccs3)c3ccccc32)cc1	n	n	2880	x	x	n
CC(C)(C)c1ccc(-c2nnc3sc(-c4ccncc4)nn23)cc1	n	n	5672	x	x	190
O=c1c2cnn(-c3ccccc3)c2nc(-c2cccs2)n1-c1ccc(Cl)cc1	n	n	n	x	x	n
N#CC(=C1N=c2ccccc2=N1)c1c(O)[nH]c2ccccc12	n	n	n	x	x	n
CCN(CC)S(=O)(=O)c1ccc(N2CCOCC2)c(NC(=O)c2cc(-c3ccccn3)nc3ccccc23)c1	n	n	n	2191	2421	n
O=C(CSCC(=O)N1CCCCC1)Nc1nc(-c2ccccc2)c(-c2ccccc2)s1	n	n	n	2244	n	n
CC(=O)Nc1ccc(S(=O)(=O)Nc2nc3ccccc3nc2Sc2nncn2C)cc1	n	n	2233	x	x	n
COc1ccc(-c2noc(Cc3cccs3)n2)cc1	n	n	n	x	x	n
CC1=CC(C)(C)N2C(=O)C3(NCCc4c3[nH]c3ccccc43)c3cccc1c32 (configuration not stated)	n	n	n	n	n	n
CO/N=C\c1cc(C(=O)c2ccc(Cl)cc2Cl)cn1C	n	n	n	n	n	n
CCOC(=O)c1c(CC(C)C)csc1N	n	n	n	n	n	n
CCc1nn(CC(=O)NCCCN(CC)Cc2ccccc2)c(=O)c2cc3sccc3n12	n	n	2044	x	x	n
COc1ccc2nc(SCC(=O)N3CCN(c4ccc(F)cc4)CC3)c(C#N)cc2c1	n	n	2728	x	x	n
CCOc1ccc(-c2n[nH]c(=S)o2)cc1	n	n	n	n	n	n
CNc1nc(C23CC4CC(CC(C4)C2)C3)cs1	n	n	n	n	n	n
Cc1ccc(-c2csc3ncnc(-n4nnc5ccccc54)c23)cc1	n	n	n	2064	n	n
CCOc1ccc(S(=O)(=O)c2c(C(=O)c3ccccc3)cnc3cc4c(cc23)OCCO4)cc1	n	n	n	2180	n	n
C/C(=N\Nc1nc2ccccc2[nH]1)c1ccc(C)o1	n	n	n	2059	n	n
CCOC(=O)c1sc(=NC(=O)c2ccccc2)n(C)c1C	n	n	2392	2902	2795	n
O=C(NCc1cccc(F)c1)c1ccc(N2C(=O)Cn3c(cc4sccc43)C2=O)cc1	n	n	n	2155	n	n
